Screens from PubChem.
Rows were chosen to be rich in hits. Some 1.1% of all compounds tested hit in one or more screens of this group.
HTR5A inv ctr: HTR5A inverse agonists in luminescence cell assay, primary screen, counter-screen for OPRM1-OPRD1 heterodimer inverse agonist project, full-deck HTS; 5-hydroxytryptamine receptor 5A (Homo sapiens), P47898; HTR5A cell line, inverse agonism; inhibition, % at 9.3 µM; 340,000 compounds, 0.083% hits; AID 504634, 2011; in the data active means inhibition mostly above about 23%, no sharp cut-off; inactive means mostly below about 18%;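 further: 0% = cells with DMSO and 100% = no-cell wells with DMSO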
Target sequence (P47898 whole entry, looked up): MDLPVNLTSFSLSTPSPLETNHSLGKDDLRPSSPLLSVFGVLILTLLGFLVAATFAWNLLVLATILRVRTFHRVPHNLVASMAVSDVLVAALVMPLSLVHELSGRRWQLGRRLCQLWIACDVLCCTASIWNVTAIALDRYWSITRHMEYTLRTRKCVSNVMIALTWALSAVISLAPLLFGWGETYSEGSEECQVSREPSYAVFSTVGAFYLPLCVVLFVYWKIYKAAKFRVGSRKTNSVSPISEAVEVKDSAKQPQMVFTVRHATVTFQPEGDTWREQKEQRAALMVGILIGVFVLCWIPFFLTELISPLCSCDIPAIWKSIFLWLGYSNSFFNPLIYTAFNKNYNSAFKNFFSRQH
HTR5A ag: HTR5A agonists in luminescence cell assay, primary screen, counter-screen for OPRM1-OPRD1 heterodimer agonist project, full-deck HTS. 5-hydroxytryptamine receptor 5A (Homo sapiens), P47898. cell-based. activation, % at 9.3 µM. 340,000 compounds, 0.61% hits; in the data active means activation mostly above about 9.5%, no sharp cut-off; inactive means mostly below about 7.6%;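 further: 0% = cells with vehicle only and 100% = reference agonist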
MOR-DOR ag: agonists of OPRM1-OPRD1 heterodimerization, primary screen, cell-based, luminescence; Mu-type opioid receptor (Homo sapiens) + Delta-type opioid receptor (Homo sapiens), …; cells; 340,000 compounds, 0.3% hits; activation, % at 9.3 µM; in the data active means activation above about 18%;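 further: 0% = vehicle-treated cells and 100% = reference agonist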
MOR-DOR inv ag: inverse agonists of MOR-DOR heterodimerization, primary screen, cell-based, luminescence; cell-based MOR-DOR heterodimer luminescence, inverse agonism; AID 504357, 2011; inhibition, % at 9.3 µM; 340,000 compounds, 0.21% hits; in the data active means inhibition above about 22%, passing the limit was not always enough;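 further: 0% = cells with DMSO and 100% = wells without cells with DMSO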
The depositor's hits bear a star.

SMILES	HTR5A inv ctr	HTR5A ag	MOR-DOR ag	MOR-DOR inv ag
O=C(CN1C(=O)C(=O)c2ccccc21)OCN1C(=O)c2ccccc2C1=O	5.3	-2.0	-6.0	30.2
CCn1c(NCc2ccccn2)nc2c1c(=O)n(C)c(=O)n2C	4.0	13.9*	-2.2	11.3
Cc1csc(C(=O)O)c1-c1c(C)csc1C(=O)O	-9.3	3.5	1.9	-9.8
CCOC(=O)CCSCC(=O)N1N=C(c2cccs2)CC1c1ccc(C)cc1 (stereo not drawn)	3.6	-2.4	3.0	-16.3
O=C(COc1ccc(Cl)cc1Br)Nc1cccc(S(=O)(=O)N2CCCC2)c1	-7.5	13.7*	4.2	-16.6
COc1ccccc1NC(=S)NC(=O)c1ccc(Cn2cc(Br)cn2)cc1	-4.1	13.5*	11.4	-76.9
NNS(=O)(=O)c1ccc2c(c1)Cc1cc(S(=O)(=O)NN)ccc1-2	-44.8	11.6*	-3.7	17.2
Cc1cc(-n2c(C)cc(C(=O)CSc3ncnc4ccccc34)c2C)no1	-18.8	16.2*	6.7	-40.7
COc1cc(N=Nc2c(O)c3ccccc3[nH]c2=O)c(OC)cc1N=Nc1ccccc1	-22.2	6.1	-1.5	7.8
CC(C)c1ccc(NC(=O)c2cc(S(=O)(=O)N3CCCCC3)c[nH]2)cc1	-1.1	0.4	-2.5	14.8
FC(F)(F)c1cnc(NNC(=S)Nc2ccc(Cl)cc2)c(Cl)c1	48.7*	-9.6	-9.6	48.8*
N/C(=N\OC(=O)c1cccs1)c1cccnc1	-18.9	-2.1	2.4	-19.5
Cc1ccc(S(=O)(=O)NN=C2CCC(C(C)(C)C)CC2)cc1[N+](=O)[O-] (stereo not drawn)	-35.7	9.8	-1.1	5.7
CC(=O)c1cc(-c2ccccc2)n(CC(=O)N2CCCCC2)c1C	-38.4	11.8*	-0.1	0.4
CCOC(=O)C1=C(O)/C(=C/c2ccc(CNC(=O)C(=O)Nc3ccc(C)cc3)o2)N=C1C	-5.7	14.2*	0.3	-1.5
O=C(NCCNc1ccc([N+](=O)[O-])cc1C(F)(F)F)c1cccc(F)c1	5.5	13.8*	1.8	-9.3
COc1ccccc1N1CCN(C(=O)c2cc3c(s2)CCCCC3)CC1	-19.0	10.2*	1.5	-8.1
Cc1ccc(C)c(Cn2cnc3c(nnn3-c3ccc(F)cc3)c2=O)c1	-25.5	10.3*	5.9	-32.4
O=C(c1ccccc1F)N(Cc1ccccc1)C1CCS(=O)(=O)C1 (stereo not drawn)	1.5	-1.9	1.2	-7.0
c1ccc(-c2ncc3ccccn23)cc1	13.6	1.5	-2.3	12.4
COc1ccc(-n2c(CN3CCN(c4ccccc4OC)CC3)nc3ccc([N+](=O)[O-])cc3c2=O)c(OC)c1	-38.5	9.9*	-2.2	10.2
COc1cc(Cl)c(C)cc1NC(=O)CNC(C)c1ccccc1OC (stereo not drawn)	8.7	10.3*	-0.5	2.9
CCCc1nc(C)cc(N2CCN(c3ccccc3)CC2)n1	-34.2	9.6*	-1.7	7.9
Cc1cc(C(C)(C)C)cc(C)c1Cn1c2[n+](c3ccc(C(F)(F)F)cc31)CCCCC2	-27.8	11.2*	-0.4	1.7
Cc1nc2c(C(=O)N3CCOCC3)cnn2c(C)c1Cc1ccc(Cl)cc1	-17.6	11.5*	3.8	-20.5
SMILES	HTR5A inv ctr	HTR5A ag	MOR-DOR ag	MOR-DOR inv ag
CC(C)(C)NC(=S)NCc1ccco1	-3.5	-2.6	-1.2	6.2
COc1ccc(NS(=O)(=O)c2cc(NS(=O)(=O)c3cc(C(=O)O)ccc3OC)ccc2C)cc1	12.6	-7.1	-5.1	20.0
CC(C)c1nnc(NC(=O)CCC(=O)Nc2ccc(Cl)cc2)s1	2.5	1.7	-2.2	10.9
COc1ccc(S(=O)(=O)Cc2ccc(C(=O)NCc3ccccn3)o2)cc1	4.3	-1.6	-1.0	4.9
Clc1ccc(/C=C/c2nc3ccccc3[nH]2)c(Cl)c1	-16.6	13.0*	7.1	-32.5
CC(=O)Nc1ccc(NC(=O)CSc2nnc(-c3cccs3)n2C)cc1	-20.4	6.9	1.0	-7.7
CC(=O)C(Cl)C(=O)Nc1ccccc1 (stereo not drawn)	-1.1	-4.9	-14.9	74.5*
N#C/C(=C(/O)c1ccco1)c1nc2ccccc2[nH]1	-28.1	10.9*	-2.3	11.8
C/C(=N\NS(=O)(=O)c1ccc(Br)cc1)c1ccc2c(c1)OCO2	0.7	7.4	1.1	-3.5
O=C(COc1ccccc1)NS(=O)(=O)c1ccc(Cl)cc1	-10.1	11.9*	-1.7	8.9
C/C(CCc1ccc2c(c1)OCO2)=N\N=C1\NC(=O)CC(C(=O)Nc2ccc(C(=O)O)cc2)S1 (stereo not drawn)	-7.9	2.6	-3.1	16.0
NC(CSC(c1ccccc1)(c1ccccc1)c1cccc2ccccc12)C(=O)O (stereo not drawn)	-20.8	5.4	21.0*	-91.9
COc1ccc(Cn2c(O)c(C=Nc3ccccc3C(=O)O)c3ccccc3c2=O)cc1	-16.7	5.8	3.9	-21.2
Cc1nc(N2CCN(c3ccccc3F)CC2)[nH]c(=O)c1C	9.3	-2.5	-1.1	5.3
Cc1ccc(S(=O)(=O)N2CCOC2CNC(=O)C(=O)NCCc2ccc(S(N)(=O)=O)cc2)cc1 (stereo not drawn)	-13.7	3.8	-0.1	0.7
COc1ccc(CNC(=O)COC(=O)c2c(NC(C)=O)sc(C)c2C)cc1	-9.8	14.0*	-0.1	0.5
CCOC(=O)c1ccc(NC(=O)CSc2nc(N3CCOCC3)nc(N3CCOCC3)n2)cc1	-0.1	0.7	-2.1	11.7
COC(=O)c1ccc(NC(=O)COc2ccc(C3C(C#N)=C(N)Oc4c3ccc3ccccc43)cc2OC)cc1 (stereo not drawn)	-30.7	14.1*	1.1	-5.7
COc1cc(OC)c2c(-c3ccccc3)cc(=O)oc2c1C(CCN1CCCC(C)C1)c1ccc(N(C)C)cc1 (stereo not drawn)	-8.7	-6.0	-1.5	8.5
CCOC(=O)N1CCN(CC(=O)c2ccc(O)c(C)c2O)CC1	-6.1	0.0	-2.8	14.4
CCCC(=O)N1CCN(Cc2ccc3c(c2)OCO3)CC1	6.0	-1.8	-0.2	1.3
COc1ccc(CCNc2nc(-c3ccccn3)cs2)cc1OC	-14.5	3.4	-1.6	8.0
NC(CSC1(c2cccc3ccccc23)c2ccccc2-c2ccccc21)C(=O)O (stereo not drawn)	-6.0	1.6	4.2	-18.6
COc1cc2ncnc(NCc3cccc(F)c3F)c2cc1OC	-32.7	9.2*	2.0	-9.3
CCOC(=O)c1c(C)[nH]c(C(=O)OCC(=O)Nc2sc(C(=O)N(C)C)c(C)c2C(=O)OCC)c1C	9.6	-0.4	-2.9	19.1
SMILES	HTR5A inv ctr	HTR5A ag	MOR-DOR ag	MOR-DOR inv ag
O=C(N/N=C/c1cc(Cl)ccc1O)c1ccccc1Br	-35.0	12.4*	4.9	-35.4
Cc1ccc2nc(N(CCCN(C)C)C(=O)c3ccc(S(=O)(=O)N4CCOCC4)cc3)sc2c1	-4.3	1.4	-3.9	20.6
Nc1nonc1-n1nnc(C(=O)N/N=C/c2ccc(OCc3ccccc3)cc2)c1COc1ccc(F)cc1	12.5	1.5	0.9	-4.8
O=C1c2ccccc2N(Cc2ccc(Cl)cc2)C2=NCCN12	-28.5	10.7*	-0.5	3.7
CC(C)(C)NC(=O)c1ccc2c3c(cccc13)CC2	-2.0	0.8	-2.1	10.2
CC(C)Cc1nnc(NC(=O)C2CCN(C(=O)c3ccc(Cl)cc3)CC2)s1	-8.7	3.3	0.8	-5.6
O=C(CNS(=O)(=O)c1ccccc1)N1CCCC1	1.9	0.9	-2.9	15.0
CC(=O)N1CCN(c2nnc(-c3ccccc3)c3ccccc23)CC1	-5.2	1.3	-1.0	4.8
Fc1ccc(NC(=S)NNc2ncc(C(F)(F)F)cc2Cl)c(F)c1	38.6*	-14.8	-9.9	56.0*
